Shown are actives, neighbours in structure and some others; about 7.1% of the full set was active somewhere.
MCF10A rereplic = DNA re-replication induction in MCF 10a cells | MCF 10A DNA re-replication, Hoechst nuclear intensity, 48 h | Potency, µM (highest dose often 46.1 µM), for inactives: at the top dose activity, positive = re-replication, most hits filed as activators | 350,000 compounds, 2.9% hits | AID 624296; further: potency means the concentration at half of the fitted maximal effect; % of control where 0% means no effect; nearly all actives have a fitted effect of over 50% in size
PINK1 modulator = PINK1 expression modulation. PINK1 immunofluorescence, high-content cytometry, 24 h. Potency, µM (series often up to 76.6 µM), for the others: at the highest dose activation (PINK1 increase), actives largely listed as activators. 410,000 compounds, 0.2% hits. AID 624263; active means well fitted activation curve with a large enough effect; inconclusive means small, poorly fitted or top-dose-only effect; cell line not stated here; further: potency means the concentration at half of the fitted maximal effect; % of control where 0% means no effect; nearly all actives have a fitted effect of over 65% in size
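Stable cell line treated 24 h with compounds at 5 concentrations (CCCP controls), then fixed and immunostained for PINK1 plus nuclear and cell stains; PINK1 immunofluorescence quantified by laser-scanning microplate cytometry.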
IL-1B inflam inh = inflammasome signaling inhibition, IL-1 beta readout. THP-1 LPS/ATP IL-1B secretion, AlphaLISA, 16 h; hits give low values. activity change, % at 57.5 µM. 360,000 compounds, 4.7% hits. AID 743279; in the data active means activity change below about -50%; inconclusive means mostly about -30% to -49%; further: on the % scale 0 is the no-effect control and ±100 the full control effect
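THP-1 cells pretreated 1 hr with compounds (up to 57.5 uM final), then stimulated with LPS (250 ng/mL final) plus ATP (1.25 mM final); secreted IL-1B measured by AlphaLISA after 16 hr, decreased signal indicating inhibition.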
SW480 rerep = DNA re-replication induction in SW480 cells; SW480 DNA re-replication, Hoechst DNA content imaging, 48 h; Potency, µM (series often up to 46.1 µM), without a hit: top-dose re-replication activation, actives largely listed as activators; 340,000 compounds, 1.8% hits; AID 624297; further: potency means the concentration at half of the fitted maximal effect; % of control where 0% means no effect; nearly all actives have a fitted effect of over 55% in size
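First, 250 cells per well were seeded. Next, compound or vehicle (23 nL) was pinned in, plates sat 48 hr at 37 C. Finally Hoechst was added for 40 min before fluorescence scanning.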
S2 tox = reduces viability in counter-screen for ATXN expression inhibitors; S2 cells (HEK-293 line with an ATXN2-luciferase reporter) viability, CellTiter-Fluor protease fluorescence, 24 h; Potency, µM (highest dose often 56.7 µM), most hits filed as cytotoxic; 400,000 compounds, 0.49% hits; AID 651635; further: potency means the concentration at half of the fitted maximal effect; nearly all actives have a fitted effect of over 40% in size
ATXN2 expr inh = ATXN2 expression inhibition | HEK-293 ATXN2-luciferase reporter, luminescence, 24 h | Potency, µM (highest dose often 57 µM), without a hit: at the highest dose activity change, negative = inhibition, usual class: inhibitors | 360,000 compounds, 0.72% hits; further: potency means the concentration at half of the fitted maximal effect; on the % scale 0 is the no-effect control and ±100 the full control effect; nearly all actives have a fitted effect of over 55% in size
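ATXN2-luciferase reporter cells (luciferase flanked by upstream and downstream ATXN2 gene portions) were treated 24 h at 37 °C with compounds at up to 57 uM. SteadyGlo luminescence gave expression; GF-AFC fluorescence gave viability.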
* marks the source's active call; other numbers are inactive results. Unless noted, the call rests on the fitted dose curve; in most records, active means well fitted curve in the direction sought with a large enough effect; inconclusive means small, poorly fitted or top-dose-only effect, or another doubt; inactive means no such curve, though single readings can be large; an effect the other way counts as inactive or inconclusive.

CC(=O)Nc1ccc(/C=N/Nc2nc3ccccc3[nH]2)cc1 was read as MCF10A rereplic 7.1%, PINK1 modulator 14.4%, IL-1B inflam inh -94.0*, SW480 rerep 22.6% and S2 tox inconclusive.
For Cc1ccc2c(=O)cc(C(=O)Nc3c(C(=O)c4ccccc4)oc4ccccc34)oc2c1C the results were PINK1 modulator 4.6%, S2 tox inactive and ATXN2 expr inh 1.8%.
`N#C/C(=C/c1cccc(O)c1)C(=O)NCc1ccc(Cl)cc1` gave MCF10A rereplic inconclusive, PINK1 modulator 4.6%, IL-1B inflam inh -102.6*, SW480 rerep 20.9%, S2 tox inactive and ATXN2 expr inh -23.6%.
Cc1ccc(CN2CCCn3nc(C(=O)NCc4ccc(OC(C)C)cc4)cc3C2=O)cc1 was read as PINK1 modulator 1.6%, S2 tox inconclusive and ATXN2 expr inh -11.6%.
Screening COc1ccc(/C=N/NC(=O)C[n+]2ccccc2)c(OC)c1 returned MCF10A rereplic 1.03µM*, PINK1 modulator 3.3%, IL-1B inflam inh 7.8, SW480 rerep -72.3%, S2 tox inactive and ATXN2 expr inh 1.1%.
CCOc1ccc(CCNC(=O)CS(=O)(=O)Cc2nc(-c3ccccc3F)oc2C)cc1 was read as MCF10A rereplic -1.7%, PINK1 modulator 4.5%, IL-1B inflam inh -60.7*, SW480 rerep -1.9%, S2 tox inactive and ATXN2 expr inh -29.6%.
For CCN(C(=O)Cn1c(C(=O)OC)cc2sc(Cl)cc21)c1cccc(C)c1 the results were PINK1 modulator -0.6%, S2 tox inactive and ATXN2 expr inh 8.2%.
Cc1cc(=O)c(C(=O)NCCc2ccccn2)c2n1-c1ccccc1SC(c1cccs1)C2 (centres undefined) was read as PINK1 modulator -0.8% and S2 tox inactive.
Screening CC(C)c1ccc(NC(=O)CCn2c(=O)c3cccn3c3ccccc32)cc1 returned PINK1 modulator -0.9%.
`Cc1cc(OCC(=O)Nc2ccncc2)cc(C)c1Br` gave MCF10A rereplic 7.4%, PINK1 modulator 2.4%, IL-1B inflam inh -50.3*, SW480 rerep 0.5%, S2 tox inactive and ATXN2 expr inh -21.2%.
For COc1ccc(Cl)cc1C(=O)NCCCSc1ccccc1 the results were MCF10A rereplic 25.6%, PINK1 modulator -0.3%, IL-1B inflam inh -54.2*, SW480 rerep 9.5%, S2 tox inactive and ATXN2 expr inh -14.8%.
Screening O=C(O)c1cn(C2CC2)c2cc(Cl)c(F)cc2c1=O returned S2 tox inactive and ATXN2 expr inh 20.6%.
For Cc1cnc(NS(=O)(=O)c2ccc(N)cc2)nc1 the results were S2 tox inactive and ATXN2 expr inh -2.8%.
O=C(CN1CCOCC1)Nc1cccc(S(=O)(=O)N2CCCCCC2)c1 was read as MCF10A rereplic -1.7%, PINK1 modulator 4.0%, IL-1B inflam inh -0.7, SW480 rerep 0.8%, S2 tox inactive and ATXN2 expr inh -17.4%.
For COc1cc(-c2nc(SCC(=O)Nc3ccc4c(c3)OCO4)c(-c3ccccc3)[nH]2)cc(OC)c1OC the results were PINK1 modulator -0.9%, S2 tox inconclusive and ATXN2 expr inh inconclusive.
Screening Oc1ccc2ccccc2c1/C=C/c1ccc2c(Br)cc(Br)c(O)c2n1 returned MCF10A rereplic 8.2µM*, PINK1 modulator inconclusive, IL-1B inflam inh 10.7, SW480 rerep 18.4µM*, S2 tox inconclusive and ATXN2 expr inh inconclusive.
COc1ccc(NC(=O)CSc2c(C(C)C)cnc3c2c(=O)n(C)c(=O)n3C)c(OC)c1 was read as PINK1 modulator 1.1%.
`O=C(C=Cc1ccco1)c1cc(Cl)ccc1O` gave MCF10A rereplic -2.5%, PINK1 modulator -7.2%, IL-1B inflam inh -90.7*, SW480 rerep 16.5%, S2 tox inactive and ATXN2 expr inh 4.6%.

Bioassay records as filed in PubChem BioAssay.
